Where “and” joins values, the source holds several entries; their conditions need not be identical. Equal values may be shown once. Inconclusive results are not listed. Where a structure was tested more than once in an assay, its records may differ in their call. Calls of active or inactive are those of the source. How the source made its calls, unless noted: active means hit-call score of the fitted dose curve at least 0.9, where 1 is the maximum; inconclusive means response in the unintended direction; inactive means score below 0.9.
Experiments:
[1] = BSK_4H_Eotaxin3: BioMAP Diversity Plus: 4H Assay for Eotaxin 3 Biomarker Activity (AID 2283000; active means hit-call score of the fitted dose curve at least 0.9, where 1 is the maximum; inactive means score below 0.9); conditions: primary human endothelial cells (HUVEC); actives raise or lower the signal
Method in brief: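 ELISA quantitation of CCL26 (Eotaxin-3) protein from chemically dosed human vascular endothelial cells at 24 h; increases and decreases both scored relative to DMSO-treated baseline.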

[2] = molecular target: human Peroxisome Proliferator-activated Receptor alpha (PPARa), PPARA (gene 5465) (UniProt Q07869); experiment: ATG_PPARa_TRANS: Attagene TRANS-FACTORIAL HepG2 Assay for human Peroxisome Proliferator-activated Receptor alpha (PPARa) (AID 2283001)
Method in brief: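 Reporter transcripts quantified by RT-PCR plus capillary electrophoresis after 24 h treatment, fitted upward relative to DMSO. Cells: human HepG2 transiently carrying multiple GAL4-UAS reporter units driven by NR-Gal4 chimeras.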

[3] = read-out: Intercellular Adhesion Molecule 1 (ICAM1), ICAM1 (gene 3383); experiment: BSK_3C_ICAM1: BioMAP Diversity Plus: 3C Assay for Intercellular Adhesion Molecule 1 (ICAM1) Biomarker Activity (AID 2283003; active means hit-call score of the fitted dose curve at least 0.9, where 1 is the maximum; inactive means score below 0.9); conditions: primary human endothelial cells (HUVEC); actives raise or lower the signal
Method in brief: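 Chemicals are dosed onto primary human umbilical vein endothelium (3C system). After 24 h, ICAM-1 is measured by ELISA, and responses are fitted bidirectionally relative to DMSO.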

[4] = molecular target: human Retinoic Acid Receptor beta (RARb), RARB (gene 5915) (UniProt P10826); experiment: ATG_RARb_TRANS: Attagene TRANS-FACTORIAL HepG2 Assay for human Retinoic Acid Receptor beta (AID 2283004)
Method in brief: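 Fluorescent capillary-electrophoresis detection of GAL4-UAS reporter mRNA defines the endpoint, with induction over DMSO-treated wells scored as activity. Transiently transfected human hepatoma HepG2 cells expressing exogenous NR–Gal4 proteins are exposed to test chemicals for 24 h.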

[5] = molecular target: Retinoic acid receptor alpha (Homo sapiens) (UniProt P10276); experiment: ATG_RARa_TRANS: Attagene TRANS-FACTORIAL HepG2 Assay for human Retinoic Acid Receptor alpha (RARa) (AID 2283005)
Method in brief: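 Reporter transcripts, measured by RT-PCR with fluorescent labeling and capillary electrophoresis after 24 h dosing, reflect activity of an exogenous human RARa–GAL4 fusion in transiently transfected HepG2. Fitted for increase relative to DMSO.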

[6] = BSK_3C_Proliferation: Cell Proliferation Assessment in the BioMAP Diversity Plus: 3C Assay (AID 2283006; active means hit-call score of the fitted dose curve at least 0.9, where 1 is the maximum; inactive means score below 0.9;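 on AC50: potency may reflect either rise or fall in cell number versus DMSO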); conditions: primary human endothelial cells (HUVEC)
Method in brief: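 Cells (human umbilical vein endothelial, sub-confluent) receive test chemical; after 48 h they are fixed in 10% trichloroacetic acid, stained with 0.1% SRB and read at 560 nm. Activity is referenced to DMSO, fitting increases and decreases.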

[7] = molecular target: Peroxisome proliferator-activated receptor gamma (Homo sapiens) (UniProt P37231); experiment: ATG_PPARg_TRANS: Attagene TRANS-FACTORIAL HepG2 Assay for human Peroxisome Proliferator-activated Receptor-gamma (PPARg) (AID 2283007)
Method in brief: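 After 24 h of chemical exposure, transfected HepG2 cells carrying PPARγ-Gal4 chimera reporter constructs are lysed for RNA. Reporter transcripts are measured by RT-PCR and capillary electrophoresis with fluorescent labelling, and gain of signal is fitted versus DMSO.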

[8] = molecular target: Nuclear receptor subfamily 1 group I member 2 (Homo sapiens) (UniProt O75469); experiment: ATG_PXR_TRANS: Attagene TRANS-FACTORIAL HepG2 Assay for human Pregnane X Receptor (PXR) (AID 2283008)
Method in brief: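 HepG2 transfected (FuGene 6) with GAL4-UAS reporter units + PXR-Gal4 chimera; dosed 24 h. Total RNA → oligo(dT) RT → PCR → 6-FAM primer extension → HpaI cut → CE. Gain-of-signal vs DMSO.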

[9] = molecular target: human Retinoic Acid Receptor gamma (RARg), RARG (gene 5916) (UniProt P13631); experiment: ATG_RARg_TRANS: Attagene TRANS-FACTORIAL HepG2 Assay for human Retinoic Acid Receptor gamma (RARg) (AID 2283009)
Method in brief: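 TRANS format measured activity of exogenous NR-GAL4 fusion (RARg) in transfected HepG2 liver cells after 24 h dosing. Induced reporter RNA was detected by RT-PCR/capillary electrophoresis fluorescence, analysed in the positive direction against DMSO.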

[10] = molecular target: human RAR-related Orphan Receptor beta (RORb), RORB (gene 6096) (UniProt Q92753); experiment: ATG_RORb_TRANS: Attagene TRANS-FACTORIAL HepG2 Assay for human RAR-related Orphan Receptor beta (RORb) (AID 2283010)
Method in brief: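 Transfect HepG2 with multiple GAL4-UAS reporter transcription units; dose chemicals for 24 h; isolate RNA, reverse-transcribe and PCR-amplify reporter sequences; label, digest and resolve fragments by capillary electrophoresis; fit increases relative to DMSO.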

[11] = molecular target: Retinoic acid receptor RXR-alpha (Homo sapiens) (UniProt P19793); experiment: ATG_RXRa_TRANS: Attagene TRANS-FACTORIAL HepG2 Assay for human Retinoid X Receptor alpha (RXRa) (AID 2283012)
Method in brief: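 Measures exogenous chimeric NR-GAL4 activity in transfected HepG2 liver cells after 24 h of dosing. Induced reporter mRNA was detected by RT-PCR with capillary electrophoresis, and gain of signal was analysed against DMSO.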

[12] = molecular target: human Retinoid X Receptor beta (RXRb), RXRB (gene 6257) (UniProt P28702); experiment: ATG_RXRb_TRANS: Attagene TRANS-FACTORIAL HepG2 Assay for human Retinoid X Receptor beta (RXRb) (AID 2283013)
Method in brief: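 Chimeric receptor-Gal4 activity was assessed in transiently transfected human HepG2 cells after 24 h exposure. Transcripts from GAL4-UAS reporters were quantified by fluorescent RT-PCR and capillary electrophoresis, with DMSO as negative control and baseline.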

[13] = molecular target: human Thyroid Receptor alpha (THRa1), THRA (gene 7067) (UniProt P10827); experiment: ATG_THRa1_TRANS: Attagene TRANS-FACTORIAL HepG2 Assay for human Thyroid Receptor alpha (THRa1) (AID 2283014)
Method in brief: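 Measured here is mRNA from a GAL4-UAS reporter in transfected HepG2 cells carrying a Gal4-fused receptor, 24 h post-dose. DMSO served as negative control and baseline.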

[14] = read-out: E-selectin (Homo sapiens) (UniProt P16581); experiment: BSK_3C_Eselectin: BioMAP Diversity Plus: 3C Assay for Eselectin Biomarker Activity (AID 2283015; active means hit-call score of the fitted dose curve at least 0.9, where 1 is the maximum; inactive means score below 0.9); conditions: primary human endothelial cells (HUVEC); actives raise or lower the signal
Method in brief: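 Endpoint derived by bidirectional fitting against DMSO vehicle; signal is ELISA-detected E-selectin from primary HUVEC at 24 h post-dosing, with parallel SRB staining (0.1% SRB, 560 nm) flagging cytotoxicity.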

[15] = read-out: Interleukin-1 alpha (IL1a), IL1A (gene 3552); experiment: BSK_BE3C_IL1a: BioMAP Diversity Plus: BE3C Assay for Interleukin-1 alpha (IL1a) Biomarker Activity (AID 2283016; active means hit-call score of the fitted dose curve at least 0.9, where 1 is the maximum; inactive means score below 0.9); conditions: primary human bronchial epithelial cells; actives raise or lower the signal
Method in brief: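 Signal from IL-1a ELISA, taken 24 h after chemical dosing of human bronchial epithelial cells, is compared with DMSO as baseline using bidirectional curve fitting.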

[16] = read-out: Monocyte Chemoattractant Protein-1 (MCP1), CCL2 (gene 6347); experiment: BSK_3C_MCP1: BioMAP Diversity Plus: 3C Assay for Monocyte Chemoattractant Protein-1 (MCP1) Biomarker Activity (AID 2283017; active means hit-call score of the fitted dose curve at least 0.9, where 1 is the maximum; inactive means score below 0.9); conditions: primary human endothelial cells (HUVEC); actives raise or lower the signal
Method in brief: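 Using human vascular primary endothelium, researchers measured MCP-1 by ELISA 24 h after treatment, with DMSO serving as negative control for bidirectional fitting.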

[17] = read-out: Monocyte Chemoattractant Protein-1 (MCP1), CCL2 (gene 6347); experiment: BSK_4H_MCP1: BioMAP Diversity Plus: 4H Assay for Monocyte Chemoattractant Protein-1 (MCP1) Biomarker Activity (AID 2283018; active means hit-call score of the fitted dose curve at least 0.9, where 1 is the maximum; inactive means score below 0.9); conditions: primary human endothelial cells (HUVEC); actives raise or lower the signal
Method in brief: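 Endothelial cells from umbilical vein were treated with test chemical, then after 24 h MCP-1 levels were quantified by ELISA; endpoint values came from bidirectional fitting with DMSO as baseline of activity.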

[18] = read-out: Human Leukocyte Antigen - DR isotype (HLADR), HLA-DRA (gene 3122); experiment: BSK_3C_HLADR: BioMAP Diversity Plus: 3C Assay for Human Leukocyte Antigen - DR isotype (HLADR) Biomarker Activity (AID 2283019; active means hit-call score of the fitted dose curve at least 0.9, where 1 is the maximum; inactive means score below 0.9); conditions: primary human endothelial cells (HUVEC); actives raise or lower the signal
Method in brief: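 Compound added to primary HUVEC cultures, 24 h incubation, then HLA-DR determined by ELISA; endpoint derived by bidirectional fitting relative to DMSO negative control.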

[19] = molecular target: human Peroxisome Proliferator-activated Receptor delta (PPARd), PPARD (gene 5467) (UniProt Q03181); experiment: ATG_PPARd_TRANS: Attagene TRANS-FACTORIAL HepG2 Assay for human Peroxisome Proliferator-activated Receptor delta (PPARd) (AID 2283002)
Method in brief: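 Transient HepG2 transfection (multiple GAL4-UAS RTUs, chimeric receptor-Gal4); 24 h dosing; total RNA → oligo(dT) RT → PCR → 6-FAM primer extension → HpaI cut → CE. Positive direction vs DMSO.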

[20] = molecular target: human RAR-related Orphan Receptor gamma (RORg), RORC (gene 6097) (UniProt P51449); experiment: ATG_RORg_TRANS: Attagene TRANS-FACTORIAL HepG2 Assay for human RAR-related Orphan Receptor gamma (RORg) (AID 2283011)
Method in brief: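 Chimeric RORg-Gal4 transactivation in transfected HepG2; 24 h exposure; RT-PCR/capillary electrophoresis readout of reporter mRNA, DMSO baseline.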

Measured: AC50

human RAR-related Orphan Receptor beta (RORb), RORB (gene 6096), sequence (Q92753 whole entry, looked up, the tested form may be a part): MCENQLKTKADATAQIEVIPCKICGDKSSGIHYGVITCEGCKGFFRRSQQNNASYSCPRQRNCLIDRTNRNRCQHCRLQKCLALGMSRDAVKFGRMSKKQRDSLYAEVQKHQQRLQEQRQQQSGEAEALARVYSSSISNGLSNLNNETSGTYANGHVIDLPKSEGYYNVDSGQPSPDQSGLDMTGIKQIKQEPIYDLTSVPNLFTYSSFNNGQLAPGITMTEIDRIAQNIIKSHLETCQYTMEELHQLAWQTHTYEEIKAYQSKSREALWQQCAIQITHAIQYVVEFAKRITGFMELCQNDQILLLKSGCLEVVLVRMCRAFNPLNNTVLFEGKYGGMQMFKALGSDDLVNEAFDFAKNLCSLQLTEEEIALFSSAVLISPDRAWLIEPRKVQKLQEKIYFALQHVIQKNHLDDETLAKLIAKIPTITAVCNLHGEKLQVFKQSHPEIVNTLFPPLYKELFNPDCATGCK
human Peroxisome Proliferator-activated Receptor alpha (PPARa), PPARA (gene 5465), sequence (Q07869 whole entry, looked up, the tested form may be a part): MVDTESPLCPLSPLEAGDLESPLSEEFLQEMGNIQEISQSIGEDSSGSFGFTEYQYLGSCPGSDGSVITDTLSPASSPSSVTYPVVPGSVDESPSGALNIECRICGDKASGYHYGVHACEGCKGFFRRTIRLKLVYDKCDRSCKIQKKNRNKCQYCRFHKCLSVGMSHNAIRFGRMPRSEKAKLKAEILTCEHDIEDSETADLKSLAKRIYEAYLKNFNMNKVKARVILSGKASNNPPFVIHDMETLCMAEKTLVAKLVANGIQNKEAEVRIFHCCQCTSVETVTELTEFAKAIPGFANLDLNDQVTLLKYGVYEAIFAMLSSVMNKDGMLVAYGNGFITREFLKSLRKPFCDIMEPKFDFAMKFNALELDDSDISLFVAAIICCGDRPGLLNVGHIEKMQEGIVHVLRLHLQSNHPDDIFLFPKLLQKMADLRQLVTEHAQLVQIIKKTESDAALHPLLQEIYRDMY
Retinoic acid receptor RXR-alpha (Homo sapiens), sequence (P19793 whole entry, looked up, the tested form may be a part): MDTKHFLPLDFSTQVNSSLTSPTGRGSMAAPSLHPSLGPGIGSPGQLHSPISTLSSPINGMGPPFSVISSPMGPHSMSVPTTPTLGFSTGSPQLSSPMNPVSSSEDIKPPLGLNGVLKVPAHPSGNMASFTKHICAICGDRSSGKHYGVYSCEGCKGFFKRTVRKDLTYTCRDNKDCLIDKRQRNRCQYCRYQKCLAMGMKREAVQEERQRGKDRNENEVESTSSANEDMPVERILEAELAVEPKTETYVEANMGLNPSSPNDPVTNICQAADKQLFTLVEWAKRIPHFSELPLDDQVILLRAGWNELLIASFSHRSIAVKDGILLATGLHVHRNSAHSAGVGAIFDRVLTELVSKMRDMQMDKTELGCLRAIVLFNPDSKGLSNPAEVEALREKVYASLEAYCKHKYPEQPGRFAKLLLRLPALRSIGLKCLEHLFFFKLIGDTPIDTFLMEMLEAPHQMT
Retinoic acid receptor alpha (Homo sapiens), sequence (P10276 whole entry, looked up, the tested form may be a part): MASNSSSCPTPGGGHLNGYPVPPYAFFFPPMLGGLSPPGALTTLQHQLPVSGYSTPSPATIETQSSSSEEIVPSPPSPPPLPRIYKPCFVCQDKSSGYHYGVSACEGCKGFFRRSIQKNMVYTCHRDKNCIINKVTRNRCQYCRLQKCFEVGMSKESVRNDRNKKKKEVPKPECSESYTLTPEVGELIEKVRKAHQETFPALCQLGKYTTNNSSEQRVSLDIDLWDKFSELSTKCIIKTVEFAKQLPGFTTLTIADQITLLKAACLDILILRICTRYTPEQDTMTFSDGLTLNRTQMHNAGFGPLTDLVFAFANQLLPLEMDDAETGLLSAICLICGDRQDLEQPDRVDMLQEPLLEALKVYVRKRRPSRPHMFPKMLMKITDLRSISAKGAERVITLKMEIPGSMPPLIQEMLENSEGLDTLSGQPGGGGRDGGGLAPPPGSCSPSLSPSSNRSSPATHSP
E-selectin (Homo sapiens), sequence (P16581 whole entry, looked up): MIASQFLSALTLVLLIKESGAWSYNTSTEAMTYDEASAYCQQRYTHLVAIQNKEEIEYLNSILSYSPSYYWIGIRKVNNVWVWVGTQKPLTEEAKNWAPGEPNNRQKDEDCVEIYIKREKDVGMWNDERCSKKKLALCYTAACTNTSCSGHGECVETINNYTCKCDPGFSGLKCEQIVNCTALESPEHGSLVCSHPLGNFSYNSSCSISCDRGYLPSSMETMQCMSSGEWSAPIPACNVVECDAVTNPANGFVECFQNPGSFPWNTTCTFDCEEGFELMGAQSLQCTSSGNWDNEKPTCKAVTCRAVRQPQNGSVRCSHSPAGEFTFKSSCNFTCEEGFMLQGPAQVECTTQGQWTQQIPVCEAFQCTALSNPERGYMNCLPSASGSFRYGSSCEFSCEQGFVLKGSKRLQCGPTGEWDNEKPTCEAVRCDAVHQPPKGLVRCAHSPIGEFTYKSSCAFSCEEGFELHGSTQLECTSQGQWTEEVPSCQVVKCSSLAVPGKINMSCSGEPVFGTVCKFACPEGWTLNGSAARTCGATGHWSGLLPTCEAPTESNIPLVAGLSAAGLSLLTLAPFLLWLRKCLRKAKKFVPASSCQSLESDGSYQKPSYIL
Peroxisome proliferator-activated receptor gamma (Homo sapiens), sequence (P37231 whole entry, looked up, the tested form may be a part): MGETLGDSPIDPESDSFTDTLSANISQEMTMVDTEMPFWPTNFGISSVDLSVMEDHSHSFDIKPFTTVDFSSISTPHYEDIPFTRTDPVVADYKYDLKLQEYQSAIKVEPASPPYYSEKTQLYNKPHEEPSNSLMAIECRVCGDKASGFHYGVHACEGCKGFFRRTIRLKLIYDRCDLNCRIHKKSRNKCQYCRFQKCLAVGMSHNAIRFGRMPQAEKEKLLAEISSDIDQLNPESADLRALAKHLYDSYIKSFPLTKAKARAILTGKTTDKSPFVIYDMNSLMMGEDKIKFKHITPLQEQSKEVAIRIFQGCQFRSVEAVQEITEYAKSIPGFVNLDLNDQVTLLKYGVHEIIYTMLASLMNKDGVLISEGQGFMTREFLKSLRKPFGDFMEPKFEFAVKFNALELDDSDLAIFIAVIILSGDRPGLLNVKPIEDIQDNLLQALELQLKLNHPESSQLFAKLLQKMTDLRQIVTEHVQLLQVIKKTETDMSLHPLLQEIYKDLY
human Retinoic Acid Receptor gamma (RARg), RARG (gene 5916), sequence (P13631 whole entry, looked up, the tested form may be a part): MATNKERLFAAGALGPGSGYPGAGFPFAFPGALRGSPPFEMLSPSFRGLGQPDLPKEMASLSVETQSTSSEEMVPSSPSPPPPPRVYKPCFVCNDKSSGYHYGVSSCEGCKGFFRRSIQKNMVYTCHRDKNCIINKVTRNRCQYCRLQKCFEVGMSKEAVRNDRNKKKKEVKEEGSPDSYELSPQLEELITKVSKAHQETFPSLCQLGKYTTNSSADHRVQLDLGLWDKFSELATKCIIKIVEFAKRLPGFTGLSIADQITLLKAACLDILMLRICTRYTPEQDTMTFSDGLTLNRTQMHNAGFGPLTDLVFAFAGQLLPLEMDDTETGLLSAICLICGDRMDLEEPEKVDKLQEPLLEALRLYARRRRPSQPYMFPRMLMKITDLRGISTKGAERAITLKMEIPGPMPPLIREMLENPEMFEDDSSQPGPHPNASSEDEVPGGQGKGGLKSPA
Nuclear receptor subfamily 1 group I member 2 (Homo sapiens), sequence (O75469 whole entry, looked up, the tested form may be a part): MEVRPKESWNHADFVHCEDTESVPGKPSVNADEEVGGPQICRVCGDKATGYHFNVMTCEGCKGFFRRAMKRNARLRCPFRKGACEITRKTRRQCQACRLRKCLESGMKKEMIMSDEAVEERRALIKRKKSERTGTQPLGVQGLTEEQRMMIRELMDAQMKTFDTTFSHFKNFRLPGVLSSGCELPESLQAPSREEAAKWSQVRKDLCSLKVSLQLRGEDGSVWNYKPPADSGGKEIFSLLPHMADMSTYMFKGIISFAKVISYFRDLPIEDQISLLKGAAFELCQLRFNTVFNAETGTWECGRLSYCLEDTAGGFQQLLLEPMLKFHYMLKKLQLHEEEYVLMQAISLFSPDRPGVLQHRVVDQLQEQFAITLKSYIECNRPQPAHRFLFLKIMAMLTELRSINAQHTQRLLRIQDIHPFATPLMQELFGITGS
human Retinoid X Receptor beta (RXRb), RXRB (gene 6257), sequence (P28702 whole entry, looked up, the tested form may be a part): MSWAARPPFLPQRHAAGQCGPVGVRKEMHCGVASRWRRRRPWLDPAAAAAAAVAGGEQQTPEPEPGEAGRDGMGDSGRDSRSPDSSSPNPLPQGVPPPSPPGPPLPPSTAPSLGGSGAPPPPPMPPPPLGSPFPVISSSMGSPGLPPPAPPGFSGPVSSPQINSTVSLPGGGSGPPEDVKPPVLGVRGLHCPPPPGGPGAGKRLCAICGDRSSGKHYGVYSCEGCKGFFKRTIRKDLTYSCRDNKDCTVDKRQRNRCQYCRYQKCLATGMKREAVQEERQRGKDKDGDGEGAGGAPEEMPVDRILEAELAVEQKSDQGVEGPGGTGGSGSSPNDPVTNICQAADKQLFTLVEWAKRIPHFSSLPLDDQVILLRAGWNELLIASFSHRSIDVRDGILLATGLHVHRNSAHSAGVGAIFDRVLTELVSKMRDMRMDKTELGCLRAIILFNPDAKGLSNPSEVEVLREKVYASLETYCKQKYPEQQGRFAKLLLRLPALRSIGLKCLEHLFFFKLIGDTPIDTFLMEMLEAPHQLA
human Thyroid Receptor alpha (THRa1), THRA (gene 7067), sequence (P10827 whole entry, looked up, the tested form may be a part): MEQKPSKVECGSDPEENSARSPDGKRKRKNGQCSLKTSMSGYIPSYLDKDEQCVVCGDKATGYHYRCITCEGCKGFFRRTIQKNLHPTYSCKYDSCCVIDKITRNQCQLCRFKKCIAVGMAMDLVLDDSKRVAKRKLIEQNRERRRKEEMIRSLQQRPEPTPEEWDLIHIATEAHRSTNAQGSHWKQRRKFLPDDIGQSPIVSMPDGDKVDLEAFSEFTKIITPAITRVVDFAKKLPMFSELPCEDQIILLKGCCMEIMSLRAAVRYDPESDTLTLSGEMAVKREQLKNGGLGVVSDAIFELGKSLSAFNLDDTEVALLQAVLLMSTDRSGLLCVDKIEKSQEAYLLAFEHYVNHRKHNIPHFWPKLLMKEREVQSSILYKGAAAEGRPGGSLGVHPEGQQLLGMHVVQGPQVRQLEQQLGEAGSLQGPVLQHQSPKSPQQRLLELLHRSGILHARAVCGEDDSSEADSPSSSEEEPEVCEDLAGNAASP

CCCCCCOC(=O)CCCCC(=O)OCCCCCC
active: [12] 54.2 µM
not listed: [19] | [20]
inactive: all other assays above

CCCCCC1=CCCC1=O
active: [7] 35.4 µM | [18] 20 µM
inactive: [1] | [2] | [19] | [3] | [6] | [11] | [12] | [14] | [15]

CC(C)C(=O)OCCc1ccccc1
not listed: [2] | [5] | [7] | [11] | [12] | [16] | [17]
inactive: all other assays above

CC=C(C)C(C)=O
active: [1] 20 µM | [8] 12 µM | [11] 100 µM | [12] 9.05 µM
not listed: [4] | [5] | [7] | [13] | [17]
inactive: all other assays above

CCOC(=O)[C@H](O)[C@@H](O)C(=O)OCC
active: [8] 68.2 µM
inactive: [2] | [19] | [4] | [5] | [7] | [11] | [12] | [13]

CC1=CC=C(C(C)C)CC1
inactive: [1] | [3] | [6] | [7] | [10] | [11] | [12] | [14] | [15] | [17] | [18]

O=C(Cl)c1c(Cl)c(Cl)c(C(=O)Cl)c(Cl)c1Cl
active: [12] 100 µM
not listed: [2] | [4] | [5] | [10] | [13] | [17] | [19]
inactive: all other assays above

COC(OC)(C(=O)c1ccccc1)c1ccccc1
active: [8] 0.52 µM
not listed: [2] | [4] | [5] | [10] | [13] | [16] | [17] | [20]
inactive: all other assays above

CC1=CC(C)C(C=O)CC1 (stereo unspecified)
inactive: [2] | [19] | [4] | [5] | [7] | [9] | [10] | [20] | [11] | [12]
active: [8] 27.8 µM

CCC(C)C(=O)OC (stereo unspecified)
inactive: [2] | [19] | [4] | [5] | [7] | [8] | [10] | [20] | [11] | [12]

C[N+](C)(C)CCCNS(=O)(=O)C(F)(F)C(F)(F)C(F)(F)C(F)(F)C(F)(F)C(F)(F)C(F)(F)C(F)(F)F
inactive: [3] | [7] | [8] | [9] | [11] | [14] | [15] | [18]
active: [1] 39 µM and 45.1 µM | [6] 43.4 µM and 42.7 µM | [15] 14.3 µM

Nc1ccc(C(=O)O)cc1
not listed: [2] | [7] | [8] | [11] | [12] | [13] | [16] | [19]
inactive: all other assays above

CCCCC1C(=O)N(c2ccccc2)N(c2ccccc2)C1=O
active: [7] 22.6 µM | [8] 1.01 µM
not listed: [2] | [5] | [10] | [12] | [13] | [19] | [20]
inactive: all other assays above

CC=CC(=O)OCC(C)C
inactive: [2] | [19] | [4] | [5] | [7] | [8] | [9] | [10] | [11]

O=C(O)C(F)(F)C(F)(F)C(F)(F)C(F)(F)C(=O)O
not listed: [2] | [4] | [5] | [12] | [13] | [16] | [17] | [19]
inactive: all other assays above

Cc1c(O)cccc1O
inactive: [1] | [3] | [6] | [7] | [8] | [10] | [14] | [15] | [18]

CC(=O)OCc1ccccc1
inactive: [2] | [19] | [4] | [7] | [8] | [10] | [11] | [12]

C1CNCCN1
inactive: [1] | [3] | [6] | [8] | [9] | [14] | [15] | [16] | [17] | [18]

CC/C=C\C/C=C\C/C=C\CCCCCCCC(=O)OC
active: [1] 27.7 µM | [19] 68 µM | [3] 29.7 µM | [6] 7.69 µM | [7] 14.8 µM | [8] 31.3 µM | [12] 125 µM | [14] 19.2 µM | [15] 16.2 µM | [18] 10.7 µM
inactive: [20] | [11]

CC1OC(=O)C(C)OC1=O (stereo unspecified)
inactive: [2] | [19] | [4] | [7] | [8] | [10]

O=C(O)c1ccc2c(c1)C(=O)OC2=O
inactive: [2]

Source: PubChem BioAssay (EPA / NIEHS)
